# From PubChem BioAssay
# mcGAS inh – blocks mouse cGAS activity. recombinant cGAS, Kinase-Glo ATP depletion luminescence. inhibition, % at 12.5 µM. actives 0.15% (n = 160,000). Q8C6L5. AID 1259399;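 further: 0% = negative control wells and 100% = reference inhibitor with no enzyme activity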
# NPYLR7 ag – mosquito NPYLR7 agonism | activation, % at 10 µM | AID 1259423 | HEK293T NPYLR7/Galpha15, GCaMP6s calcium fluorescence | actives 0.15% (n = 270,000); in the data active means activation above about 40%;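 further: 0% = vehicle and 100% = reference agonist at the receptor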
# hcGAS lum – blocks human cGAS activity; Q8N884; recombinant h-cGAS, ATP depletion, Kinase-Glo luminescence; inhibition, % at 12.5 µM; actives 0.081% (n = 290,000); AID 1259398;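 further: 0% = vehicle reaction and 100% = reaction without DNA for no activity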
# Target sequence (Q8N884 whole entry, looked up): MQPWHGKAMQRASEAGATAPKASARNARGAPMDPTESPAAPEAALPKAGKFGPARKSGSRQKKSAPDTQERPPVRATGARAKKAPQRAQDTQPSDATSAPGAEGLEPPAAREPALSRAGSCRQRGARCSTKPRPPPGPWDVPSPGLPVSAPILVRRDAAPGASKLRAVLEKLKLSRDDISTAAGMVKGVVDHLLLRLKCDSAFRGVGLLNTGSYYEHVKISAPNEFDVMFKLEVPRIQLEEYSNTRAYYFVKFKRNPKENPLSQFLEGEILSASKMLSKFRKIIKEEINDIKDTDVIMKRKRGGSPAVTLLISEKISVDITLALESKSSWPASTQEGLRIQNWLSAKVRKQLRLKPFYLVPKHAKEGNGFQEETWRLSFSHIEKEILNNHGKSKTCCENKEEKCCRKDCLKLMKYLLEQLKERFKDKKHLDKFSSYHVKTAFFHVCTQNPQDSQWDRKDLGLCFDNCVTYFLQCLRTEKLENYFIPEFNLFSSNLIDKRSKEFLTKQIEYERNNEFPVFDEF
# * marks the source's active call; other numbers are inactive results; . = no result shown; + = active, no number. In the library only some 0.24% were active in any assay of this set; here they are far more common. Unless noted, no stated cut-off is given here; in the data, active means inhibition above about 40%; inactive means the rest.
SMILES,mcGAS inh,NPYLR7 ag,hcGAS lum
COCCN(Cc1ccc(OC)cc1)CC(O)COC(C)C (centres undefined),-5.2,44.8,-3.1
CNC(=O)CSc1nc2c(-c3ccccc3)c(C)nn2c(=O)[nH]1,-2.7,7.2,54.6*
O=C(OCN1C(=O)c2ccccc2C1=O)c1ccccc1,.,22.0,-14.8
Cc1ccc2nc(Cn3cnc4c(Cl)cc(Cl)cc4c3=O)cc(=O)n2c1,.,60.6*,-3.8
CCCN(Cc1cccc(Cl)c1)C(=O)CCn1cnc2ccccc2c1=O,-7.4,-6.0,2.6
COc1ccccc1OCCCOc1ccc(Br)cc1Cl,.,59.8*,0.8
COc1ccc(S(=O)(=O)N2CCC(Cc3ccccc3)CC2)cc1N1CCN(S(=O)(=O)c2ccc(Cl)cc2)CC1,-7.2,19.7,-8.3
Cc1ccc2c(n1)[nH]n1c(=O)cc(C)nc21,.,7.0,43.3*
COc1ccc(C=CC(=O)c2ccc(I)cc2)cc1O,24.9,1.1,-11.0
CCC1CN(C(=O)c2cc(C(C)C)on2)CCC(=O)N1Cc1ccccc1 (centres undefined),.,62.4*,-2.9
Cn1nnnc1SCc1cc2c(cc1Br)OCO2,-1.7,-0.5,66.3*
Cc1ccc(C(=O)CSc2nc(=O)n(Cc3cccnc3)c3c2CCC3)cc1,-9.7,-0.5,-5.8
CCOC(=O)Cn1c(-c2cccc(N3C(=O)c4ccccc4C3=O)c2)csc1=Nc1ccccc1,.,-5.3,-7.4
CN(C)S(=O)(=O)c1ccc(SCC(=O)c2c(N)n(C3CC3)c(=O)[nH]c2=O)nc1,.,2.3,-1.3
COCC(=O)N1CCc2[nH]c3c(Cl)cc(Cl)cc3c2C1,95.8*,1.4,48.2*
O=C1SC(Nc2ccc(Br)cc2)C(=O)N1CCN1C(=O)c2ccccc2C1=O (centres undefined),-4.5,10.9,-8.1
O=C(O)c1ccc(Cl)s1,.,2.9,-1.4
COc1cccc(C(c2ccccn2)N(C)C(=O)C2CCN(C(=O)c3cccs3)CC2)c1 (centres undefined),-4.5,-1.6,-2.6
O=C(Nc1ccc(F)cc1)N1CC(=O)N2CCc3c(F)cccc3C2C1 (centres undefined),-5.6,-3.6,-4.3
CS(=O)(=O)CCSCc1coc(-c2ccc(F)c(F)c2)n1,.,9.6,-6.5
Cc1csc(N2C(=N)SC(c3ccccc3)C2=O)n1 (centres undefined),-1.2,1.2,-3.0
CCOC(=O)c1ccccc1N1C(=O)/C(=C\c2ccncc2)N(C)C1=S,-3.3,-3.7,-6.3
CCOC1CCCN(C(=O)c2ccc(OC)cc2)C1 (centres undefined),-5.8,4.7,-8.1
CCC1CN(C(=O)c2cc(C(C)C)no2)CCC(=O)N1Cc1ccccc1 (centres undefined),-0.1,1.7,-3.6
O=C(NCc1ccc2c(c1)OCO2)c1cccnc1N1CCN(C(=O)c2ccc(-c3ccc(F)c(F)c3)s2)CC1,-5.1,1.6,-2.2
SMILES,mcGAS inh,NPYLR7 ag,hcGAS lum
O=c1oc2ccc([N+](=O)[O-])cc2cc1-c1nnc(Nc2ccccc2F)s1,-0.7,-3.9,-1.2
CCN=c1cc2oc3cc(NCC)c(C)cc3c(-c3ccccc3C(=O)OCC)c-2cc1C,-20.4,159.0*,-29.4
COC(=O)Cc1ccc(C(=O)CCl)s1,56.4*,12.9,-3.9
N#Cc1c(N)nc2c(c1N)C(Sc1ccccc1)c1ccc(O)cc1O2 (centres undefined),.,412.5*,-6.4
CC(C)C(C(=O)O)N1C(=O)/C(=C/c2ccc(O)cc2)SC1=S (centres undefined),-5.1,68.1*,-2.9
CCOC(=O)CN1C(=O)CN(C(=O)OCc2ccccc2)CCC(OC)c2ccccc21 (centres undefined),-2.3,0.0,6.8
C=CCOc1c(OC)ccc2c1CN(CC)C(=O)CCN2CC(C)(C)O,-0.9,3.2,1.7
CC(C)N=c1c([N+](=O)[O-])nn(-c2ccc(Cl)cc2)n1O,-8.9,95.3*,-3.0
COc1ccc2nc(-c3c(OC)ccc4ccccc34)n(Cc3ccccc3)c(=O)c2c1,-7.9,4.5,-8.2
CCN1C(=O)N(C2Cc3ccccc3C2)C(=O)C12CCN(Cc1cnc(-c3ccccc3)s1)CC2,-14.1,9.9,-2.7
Cc1ccc(S(=O)(=O)c2cn(Cc3ccccc3)c3cc(N4CCOCC4)c(F)cc3c2=O)cc1,-6.6,-5.8,-4.5
COCCCN(CC(=O)N(CCc1ccc(OC)c(OC)c1)Cc1sccc1C)S(=O)(=O)c1ccc([N+](=O)[O-])cc1,-7.1,-2.4,-16.5
O=C(Cn1nc(-c2cccs2)c2sc(N3CCOCC3)nc2c1=O)N1CCCc2ccccc21,-9.0,-4.2,-8.4
CCc1c(C)nc2c(-c3ccccc3)c(C)[nH]n2c1=O,.,-2.4,5.6
C=CCn1c(SCC(=O)N(C)C)nc2sc3c(c2c1=O)CCCCC3,.,0.7,-4.7
Cn1c(=O)cc(O)c2ccccc21,.,0.7,-3.6
CCOc1ccc(CN(C)CC2CCCN(CCc3ccccc3OC)C2)cc1 (centres undefined),-9.4,.,-2.4
O=[N+]([O-])c1cc(S(=O)(=O)Nc2cc(Cl)ccc2F)ccc1F,.,40.2*,-2.5
Cc1ccc(-n2nnc3c(=O)n(C/C=C/c4ccccc4)cnc32)cc1,.,-0.3,5.5
COc1cc(/C=C2\C(=O)N(c3ccc(Cl)c(C(=O)O)c3)N=C2C)cc([N+](=O)[O-])c1O,26.1,2.5,-2.9
O=C1SC(Nc2ccc(Br)cc2)C(=O)N1c1ccccc1 (centres undefined),-3.5,85.5*,-5.7
O=C(O)c1ccc([C@@H]2Nc3ccc(I)cc3[C@@H]3C=CC[C@@H]32)cc1,70.9*,10.3,28.4
CC1CCC(NC(=O)CCNC(=O)c2ccc(Br)cc2)CC1 (centres undefined),.,-6.4,3.0
S=C(NCC1CCCO1)NN=Cc1c[nH]c2ccccc12 (centres undefined),.,2.1,-5.2
C=CCNCc1cc(Br)ccc1OCC(N)=O,.,10.2,1.1
SMILES,mcGAS inh,NPYLR7 ag,hcGAS lum
CN1CCN(c2cc(Cl)nc(SCc3ccc(C(=O)NCCN4CCCC4)cc3)n2)CC1,8.0,11.8,68.8*
Nc1nc(-c2ccncc2)cs1,.,7.8,4.1
CCc1ccc(CNC(=O)c2ccc(Cl)s2)s1,.,9.6,-19.4
CCOC(=O)COc1cc2c(-c3cc4ccccc4o3)cc(=O)oc2cc1C,-5.9,0.2,-3.4
Cc1cccc(OCCN(C)c2cnn(-c3ccc(F)cc3F)c(=O)c2Cl)c1,-13.9,-2.9,-5.7
O=C(Cc1ccc2c(c1)CCC2)NCC1CCN(c2ccccc2)C1 (centres undefined),-0.5,49.1*,1.4
CCCCN(C)C1=CC2=CC(=C(C#N)C#N)CCC2CC1 (centres undefined),-4.9,+,-8.9
COc1ccccc1Oc1nc2ccccn2c(=O)c1/C=C(\C#N)c1nc2ccccc2s1,-4.6,64.6*,-8.7
CC(=O)N1CCN(CC(=O)N2N=C(c3ccccc3F)CC2c2ccc(Cl)cc2)CC1 (centres undefined),-3.7,4.4,-3.6
C=CCC1=CC(=Cc2c(N)n3nc(Cc4cccs4)sc3nc2=O)C=C(OC)C1=O,.,94.9*,1.6
Cc1cc(=O)[nH]c2n[nH]c(=S)n12,.,-3.8,28.0
